IP6K1 inhibitor – inhibitors of human IP6K1. Q92551. IP6K1 kinase, ADP-Glo luminescence, 2 h; hits give low values. activity change, % (series mostly up to about 58 µM). 140,000 compounds, 0.81% hits. AID 1645851; in the data active = activity change below about -25%
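ADP-Glo luminescence measures ADP made by human IP6K1 during a 2 h RT reaction with ATP/IP6 (mix at 1.3 mM/130 uM); top library doses 57.5 and 19.1 uM final.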
GPT2 inh – blocks human glutamate pyruvate transaminase 2 | 100,000 compounds, 0.25% hits | Recombinant GPT2, coupled pyruvate oxidase/HRP Amplex Red fluorescence | Q8TD30 | Potency, µM (titrated, usually from 57.7 µM), for the others: at the top dose activity change, negative = inhibition, hits mostly inhibitors; note: potency is the fitted concentration of half-maximal effect; nearly all actives have a fitted effect of over 60% in size
Target sequence (Q8TD30 whole entry, looked up): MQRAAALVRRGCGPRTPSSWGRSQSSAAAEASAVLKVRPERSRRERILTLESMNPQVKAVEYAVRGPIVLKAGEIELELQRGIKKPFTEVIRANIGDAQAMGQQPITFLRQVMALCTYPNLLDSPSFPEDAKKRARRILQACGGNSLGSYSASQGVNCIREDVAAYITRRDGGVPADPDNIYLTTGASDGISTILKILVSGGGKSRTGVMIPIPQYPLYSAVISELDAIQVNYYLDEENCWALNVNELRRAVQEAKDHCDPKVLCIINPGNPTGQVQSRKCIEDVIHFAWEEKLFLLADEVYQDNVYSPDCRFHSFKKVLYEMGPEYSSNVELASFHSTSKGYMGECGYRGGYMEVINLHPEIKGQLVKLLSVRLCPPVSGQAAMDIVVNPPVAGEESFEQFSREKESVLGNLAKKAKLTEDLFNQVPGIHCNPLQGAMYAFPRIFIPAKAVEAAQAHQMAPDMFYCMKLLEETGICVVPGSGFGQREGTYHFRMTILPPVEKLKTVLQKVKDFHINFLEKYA
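Fluorescence read-out: pyruvate from GPT2 turnover coupled to pyruvate oxidase, HRP and Amplex Red (0.2mM ThPP, 0.2U/mL PO and HRP, 50uM Amplex final). Substrates 250uM a-KG, 2mM L-alanine; enzyme 10ng/uL; 30 min RT.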
SNCA expr inh – SNCA gene expression inhibition; HEK-293 SNCA-luciferase knock-in, luminescence, 24 h; Potency, µM (series often up to 57.2 µM), without a hit: at the highest dose activity change, negative = inhibition, actives largely listed as inhibitors; 140,000 compounds, 0.17% hits;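 note: potency is the fitted concentration of half-maximal effect; plate controls were DMSO cells for no effect and cell-free wells for full effect; nearly all actives have a fitted effect of over 45% in size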
HEK293 viab – counter-screen for SNCA expression inhibitors: cell viability; HEK-293-SNCA-luc viability, GF-AFC fluorescence, 24 h; Potency, µM (titrated, usually from 57.1 µM), for inactives: at the highest dose activity change, negative = cytotoxicity, usual class: cytotoxic; AID 1671193; 150,000 compounds, 0.12% hits;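 note: potency is the fitted concentration of half-maximal effect; 0% = DMSO-treated cells and -100% = medium-only wells without cells; nearly all actives have a fitted effect of over 30% in size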
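Cytotoxicity counterscreen: after 24 h compound treatment of genome-edited SNCA-luciferase HEK-293 cells, live-cell protease substrate GF-AFC read by fluorescence after 30 min; activity scaled between DMSO (0%) and medium-only (-100%), curves Hill-fitted.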
IP6K1 conf – confirmation of human IP6K1 inhibitors. shares compounds with IP6K1 inhibitor. Potency, µM (highest dose often 49 µM), inactives show at the highest dose activity change, negative = inhibition, hits mostly inhibitors. 1,200 compounds, 13% hits. AID 1645852. recombinant IP6K1 kinase, ADP-Glo luminescence, 2 h; note: potency is the fitted concentration of half-maximal effect; nearly all actives have a fitted effect of over 65% in size
Numbers without * were called inactive; ! = a repeat was not active; [ ] = another dose, or the depositor's remark. The list is not random: actives were taken first. Their share in the collection is about 1.1%. Unless noted, calls come from the whole dose curve; as a rule, active = well fitted curve in the direction sought with a large enough effect; inconclusive = small, poorly fitted or top-dose-only effect, or another doubt; inactive = no such curve, though single readings can be large; an effect the other way counts as inactive or inconclusive. Unless noted, % is set by controls: 0 for no effect and ±100 for the full control effect.

For O=C(Cc1ccccc1)Nc1sc2c(c1C(=O)Nc1ccc(Cl)cc1)CCCC2 the results were IP6K1 inhibitor -30.4*, SNCA expr inh 28.2% and HEK293 viab 0.0%.
For COc1ccc(-c2nnc(C[C@@H]3C[C@@H](C(C)C)[C@H](CNC(=O)c4ccc(F)cc4)C=C3C)o2)cc1 the results were IP6K1 inhibitor 21.1, GPT2 inh -30.6%, SNCA expr inh inconclusive and HEK293 viab inconclusive.
`CCn1c2c(c(=O)n3ncc(C(=O)Nc4ccc(C(=O)OC)cc4)c13)CN(Cc1ccc(OC)cc1)CC2` gave IP6K1 inhibitor -34.9*, SNCA expr inh -3.6%, HEK293 viab 4.1% and IP6K1 conf -6.4%.
Screening CC1CCN(C(=O)CSc2nc(-c3ccccc3)no2)CC1 returned IP6K1 inhibitor -26.2*, SNCA expr inh 35.8%, HEK293 viab 0.4% and IP6K1 conf inconclusive.
For COC(=O)c1ccc(NC(=O)CN(C)S(=O)(=O)c2ccc(Br)s2)cc1 the results were IP6K1 inhibitor -45.1*, SNCA expr inh -27.6%, HEK293 viab -3.6% and IP6K1 conf inconclusive.
`Cc1cccc(C(=O)n2nc(-c3cccnc3)nc2NCc2ccccc2)c1` gave IP6K1 inhibitor -29.9*, SNCA expr inh 17.8%, HEK293 viab 1.0% and IP6K1 conf inconclusive.
`O=C(Nc1cc(C2CC2)nn1-c1ccccc1)c1cccc(Br)c1` gave IP6K1 inhibitor 1.3, GPT2 inh 1.0%, SNCA expr inh -6.7% and HEK293 viab 4.5%.
O=C(Cc1cccc(Cl)c1)N1CCN(c2ccc3nnc(-c4ccccc4)n3n2)CC1 was read as IP6K1 inhibitor 4.5.
Cc1ccc(CN(Cc2ccco2)c2cnc(S(C)(=O)=O)nc2C(=O)Nc2ccc(Br)cc2)o1 was read as IP6K1 inhibitor -27.2*, SNCA expr inh -11.2%, HEK293 viab 27.3% and IP6K1 conf -10.9%.
Screening Fc1ccc(-c2csc(=Nc3cccc(C(F)(F)F)c3)n2Cc2ccc3c(c2)OCO3)cc1 returned IP6K1 inhibitor -25.8*, SNCA expr inh 1.5%, HEK293 viab 13.4% and IP6K1 conf 2.5%.
For O=C(Cc1cccc(Cl)c1)NC1CCN(c2ccc3nnc(C4CC4)n3n2)C1 (stereo unspecified) the results were IP6K1 inhibitor 22.7.
Screening CC(C)NC(=O)C1CCN(c2nc3ccccc3nc2C(F)(F)F)CC1 returned IP6K1 inhibitor -35.1*, SNCA expr inh 16.8%, HEK293 viab -2.5% and IP6K1 conf 23.5%.
Screening COc1cc(NC(=O)Cn2c(=O)nc(-c3ccccc3F)c3cc(Cl)ccc32)cc(OC)c1 returned IP6K1 inhibitor -28.5*, SNCA expr inh inconclusive, HEK293 viab inconclusive and IP6K1 conf inconclusive.
O=C(C1C2C(=O)N(Cc3ccc(F)cc3)C[C@@]23C=C[C@@H]1O3)N1CCSCC1 (stereo partly specified) was read as IP6K1 inhibitor -12.4, GPT2 inh 2.2%, SNCA expr inh -0.5% and HEK293 viab -9.5%.
For O=C(C1CCCN1C(=O)c1cccc(Cl)c1)N1CCC(N2Cc3cccn3C2=O)CC1 (stereo unspecified) the results were IP6K1 inhibitor 10.1, GPT2 inh inactive, SNCA expr inh 4.1% and HEK293 viab -16.3%.
Screening CC1(C)OC2=C(C(=O)c3ccccc3C2=O)[C@H](NCc2ccccc2)[C@H]1O returned GPT2 inh 13.7µM*, SNCA expr inh 12.1µM* and HEK293 viab 13.6µM*.
Screening COC1CCN(C(=O)c2ccc(C(C)(C)C)cc2)CC(=O)N(C)c2ccccc21 (stereo unspecified) returned IP6K1 inhibitor -9.5.
For O=C(NCc1cccs1)c1ccc2c(c1)sc1nc(-c3ccccc3)cn12 the results were IP6K1 inhibitor -25.4*, SNCA expr inh 143.1%, HEK293 viab -16.3% and IP6K1 conf inconclusive.
For COc1cccc(C(=O)N2CCC(C(=O)N3CCC(c4nc5ncccc5[nH]4)C3)CC2)c1 (stereo unspecified) the results were IP6K1 inhibitor 3.5, GPT2 inh inactive, SNCA expr inh 9.0% and HEK293 viab -6.6%.
C#C[C@]1(OC(C)=O)CC[C@H]2[C@@H]3CCC4=C/C(=N/O)CC[C@@H]4[C@H]3CC[C@@]21CC was read as IP6K1 inhibitor -59.1*, GPT2 inh inactive, SNCA expr inh 112.2%[25.6 µM], HEK293 viab 33.2%[23.9 µM] and IP6K1 conf inconclusive.
`O=C(CCC1CCN(c2cc(NC3CC3)ncn2)CC1)NCc1ccc(F)cc1` gave IP6K1 inhibitor 17.0, GPT2 inh inactive, SNCA expr inh inconclusive and HEK293 viab 5.4%.
`COc1ccc(-c2cc3nc(N)cc(=O)n3[nH]2)cc1` gave IP6K1 inhibitor -48.2*, SNCA expr inh 83.9%, HEK293 viab -4.0% and IP6K1 conf inconclusive.
`Cc1ccc(-c2c(C(=O)NCCc3ccccc3F)nc3sccn23)cc1` gave IP6K1 inhibitor 23.9, GPT2 inh -13.6%, SNCA expr inh -7.1% and HEK293 viab -16.6%.
`CC(C)CCN(Cc1ccco1)C(=O)Cn1ncc2c([nH]c3ccccc32)c1=O` gave IP6K1 inhibitor -28.6*, SNCA expr inh inconclusive, HEK293 viab -0.4% and IP6K1 conf -9.2%.
Screening O=C(Nc1ccccc1)N1CCC(C(=O)N2CCC(N3Cc4ccccc4C3=O)CC2)CC1 returned IP6K1 inhibitor 10.2, GPT2 inh -10.3%, SNCA expr inh -5.0% and HEK293 viab 7.2%.
CC1=C(C(=O)Nc2ccccc2C)C(c2cccs2)n2nc(SCc3cc(C)ccc3C)nc2N1 (stereo unspecified) was read as IP6K1 inhibitor -0.1, SNCA expr inh -5.5% and HEK293 viab 6.8%.
For Cc1ccc(C(=O)N2CCC3(CC2)NC(=O)N(c2ccccc2Cl)N3)cc1 the results were IP6K1 inhibitor 7.5, GPT2 inh inconclusive, SNCA expr inh 0.8% and HEK293 viab -1.2%.
Screening Cn1c(=O)c2c(n3c4ccccc4nc13)NC(=O)CC2c1ccccc1F (stereo unspecified) returned IP6K1 inhibitor -28.0*, SNCA expr inh 19.1%, HEK293 viab 3.8% and IP6K1 conf -19.6%.
`COc1ccc(N2C(=O)CSC23C(=O)N(C)c2ccccc23)cc1Cl` (stereo unspecified) gave IP6K1 inhibitor -26.3*, SNCA expr inh -14.1%, HEK293 viab -0.8% and IP6K1 conf -18.5%.
CN(Cc1cnn(C)c1)C(=O)C1C2C(=O)N(Cc3ccc(F)cc3)C[C@@]23C=C[C@@H]1O3 (stereo partly specified) was read as IP6K1 inhibitor -41.6*, GPT2 inh 3.8%[11.5 µM], SNCA expr inh -19.9%, HEK293 viab -4.6% and IP6K1 conf -13.1%.

From PubChem
